Laboratory results: PubChem BioAssay AID504466 (National Center for Advancing Translational Sciences (NCATS), 2011)
Among all 330,000 compounds or so, about 4,200 (1.3%) were called active. About 6% were inconclusive and are not listed. The sample as a whole holds a higher share of actives than the screen did. A number with no mark means an inactive call. Calls follow the shape of the dose curve; as a rule, active = well fitted activation curve with a large enough effect; inconclusive = small, poorly fitted or top-dose-only effect; inactive = no such curve, though single readings can be large or run the other way.

test: qHTS screen for small molecules that induce genotoxicity in human embryonic kidney (HEK293T) cells expressing luciferase-tagged ELG1; settings: HEK293T ELG1-luciferase reporter, luminescence, 16 h; series mostly up to 46 µM; activity change, positive = activation: at the top concentration; also: nearly all actives have a fitted effect of over 60% in size; as to activity change, positive = activation: % of control where 0% means no effect
Procedure, shortened: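 Reporter readout depends on ELG1 protein level, which increases with genetic stress. After 16 hr compound exposure at 37 °C, luciferase activity was quantified using ONE-Glo.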
Potency is read from the fitted curve at half-maximal effect.

SMILES	activity change, positive = activation	Potency
COc1cccc(-c2nnc(SCCOc3ccc4c(C)cc(=O)oc4c3)o2)c1	2.37%	–
Cc1ccc(NC(=O)COC(=O)C2CC2)cc1S(=O)(=O)N1CCOCC1	-0.783%	–
COc1ccccc1Nc1ncnc2c1oc1ccccc12	–	14.6 µM (active)
C=CCSc1nnc(NC(=O)c2ccc(NC(C)=O)cc2)s1	9%	–
O=C(COc1ccc2oc3c(c2c1)CCCC3)Nc1ccccn1	–	16.4 µM (active)
Cc1cc(=O)oc2cc(OCC3CC(c4ccccc4Cl)=NO3)ccc12 (stereo unspecified)	–	7.94 µM (active)
COc1ccc(NC(=O)c2sc(N)nc2-c2ccccc2)cc1	1.11%	–
CCOc1cccc(C(=O)Nc2cnn(Cc3ccccc3)c2)c1	4.75%	–
O=C(CSCc1ccc(Cl)cc1)N1CCN(Cc2ccc3c(c2)OCO3)CC1	-6.7%	–
CC(=O)C(CC(=O)N1CCCC1)C(=O)Nc1ccc(Cl)cc1 (stereo unspecified)	2.38%	–
CC1CCCCC1NC(=O)COc1ccc(C#N)cc1 (stereo unspecified)	0.621%	–
CN(CC(=O)Nc1ccc(C(N)=O)cc1)S(=O)(=O)c1ccc2c(c1)OCCO2	-1.78%	–
Cc1ccc2cc(/C=N/Nc3ccc(C(=O)O)cc3)c(Cl)nc2c1	–	18.3 µM (active)
Fc1ccc2nc(N3CCCCC3)sc2c1	–	7.31 µM (active)
Cc1noc(C)c1-c1ccc2ncnc(NC(C)c3ccco3)c2c1 (stereo unspecified)	–	16.4 µM (active)
COc1cc(OC)cc(C(=O)NCC(=O)OCC(=O)NC(C)CCc2ccccc2)c1 (stereo unspecified)	4.19%	–
COc1cc(NC(=O)CN(C)S(=O)(=O)c2ccc3nc(C)sc3c2)cc(OC)c1	9.88%	–
O=C(CSc1ccc(-c2ccc(F)cc2)nn1)Nc1ccc2c(c1)OCCO2	0.784%	–
Cc1cc(NC(=O)CSCC(=O)NC(C)c2ccccc2)no1 (stereo unspecified)	1.08%	–
Cc1cc(C(=O)OCC(=O)N2C(C)CCCC2C)c2ccccc2n1 (stereo unspecified)	-1.01%	–
COc1ccc(OCC(=O)Nc2nnc(-c3ccco3)s2)cc1	-0.333%	–
Cc1ccc(S(=O)(=O)N2CCN(C(=O)CN3C(=O)NC(C)(c4ccc(Cl)cc4)C3=O)CC2)c(C)c1 (stereo unspecified)	-3.81%	–
COc1ccc(Nc2nnc(C)c3ccccc23)cc1	16.7%	–
CC(Oc1ccc2c(-c3ccccc3)cc(=O)oc2c1)C(=O)NC(Cc1c[nH]c2ccccc12)C(=O)O (stereo unspecified)	2.46%	–
C=CCN(C(=O)Nc1ccc2c(c1)nc(C)n2C)c1ccccc1	16.1%	–
CCCc1cc(C(=O)N2CCCC(CO)(CCCc3ccccc3)C2)n(C)n1 (stereo unspecified)	-3.98%	–

SMILES	activity change, positive = activation	Potency
Cc1c(Cl)cnc(NC(=O)COC(=O)C2CCCC2)c1Cl	4.12%	–
Cc1ccc(Br)c(NS(=O)(=O)c2cccc(C(=O)N3CCNC(=O)C3)c2)c1	3.98%	–
CCSc1ccccc1C(=O)Nc1ccc2c(c1)OCO2	7.6%	–
CCN(C(=O)CSc1cccc[n+]1[O-])c1ccccc1	11.6%	–
CC(=O)c1c(C)[nH]c(C(=O)COC(=O)c2cccs2)c1C	15.1%	–
C1=C(CCNc2ncnc3c2cnn3-c2ccccc2)CCCC1	–	2.31 µM (active)
COc1ccc(-c2noc(CNC(=O)C(C)Oc3ccccc3)n2)cc1 (stereo unspecified)	-8.44%	–
Cc1cccc(NC(=O)CN2C(=O)c3ccccc3C2=O)c1C	0.818%	–
O=C(OCC(=O)N1CCN(c2ccccc2)CC1)c1ccc([N+](=O)[O-])s1	-2%	–
O=C1COc2ccc(C(=O)COC(=O)CCOc3ccccc3)cc2N1	-1.34%	–
COc1ccc(C(=O)CC(=O)c2ccc(C)cc2)c(O)c1	-0.576%	–
O=C(Nc1ncccc1O)c1ccc(S(=O)(=O)N2CCCC2)cc1	23.2%	–
COC(=O)C1=C(C)N(Cc2ccccc2)C(=NCCCOC(C)C)N[C@H]1c1ccccc1	-6.75%	–
CC(C)CC1(C)NC(=O)N(CC(=O)Nc2ccc3c(c2)OCCO3)C1=O (stereo unspecified)	-0.422%	–
COc1cc(/C=C/C(=O)OCC(=O)NC2CC2)cc(OC)c1OC	1.1%	–
CC1O[C@@H](OC2C(O)C(C)O[C@H](OC(=O)[C@]34CCC(C)(C)C[C@H]3C3=CCC5[C@@]6(C)CC(O)C(O[C@@H]7OC(CO)C(O)[C@@H](O)[C@@H]7O)[C@@](C)(C(=O)O)C6CC[C@@]5(C)[C@]3(CO)CC4)C2O[C@H]2OC(C)[C@@H](O[C@@H]3OCC(O[C@@H]4OC(CO)C(O)[C@H](O)C4O)[C@@H](O)[C@@H]3O)[C@H](O)C2O)C(O)C(O)C1O (stereo partly specified)	-0.551%	–
COCCN(CCOC)S(=O)(=O)NC[C@H]1O[C@@H](n2cnc3c(N)ncnc32)[C@H](O)[C@@H]1O	-3.03%	–
COc1ccc(CCOC2OC(CO)C(OC(=O)/C=C/c3ccc(O)c(OC)c3)C(O[C@H]3O[C@@H](C)[C@H](O)[C@@H](O)[C@H]3O)C2O)cc1O (stereo partly specified)	1.06%	–
O=C(COc1ccccc1Cl)N1CCCCCCC1	3.7%	–
COc1ccc2c(Cl)c(C(=O)NCc3ccco3)sc2c1	–	10 µM (active)
COc1ccccc1NC(=O)C1=C(C)NC(=O)NC1c1ccc(C)s1 (stereo unspecified)	5.02%	–
COc1cc(OC)cc(C(=O)Nc2ccc(-c3nc4ccccc4o3)c(O)c2)c1	-4.77%	–
COc1ccc2oc(=O)c(C(=O)N3CCCc4ccccc43)cc2c1	-9.84%	–
NC[C@H](Cc1ccccc1)NCCc1cc(C(F)(F)F)cc(C(F)(F)F)c1	0.0851%	–
N#Cc1ccc(C2N=C(c3ccccc3)NO2)cc1 (stereo unspecified)	–	5.17 µM (active)
COc1ccc2oc(-c3cccc(NC(=O)CSc4ccc(Cl)cc4)c3)nc2c1	15.5%	–

SMILES	activity change, positive = activation	Potency
O=S(=O)(NCC1CN(S(=O)(=O)c2ccc3c(c2)OCCO3)C1)c1c(F)cccc1F	-2.32%	–
Cc1ccc(NC(=O)c2cnc(SCC(=O)NCC3CCCO3)n(C)c2=O)cc1 (stereo unspecified)	–	20.6 µM (active)
Oc1c(Br)cccc1/C=N/Nc1c(F)c(F)c(F)c(F)c1F	-4.64%	–
CC[C@]12c3[nH]c4ccc(Cl)cc4c3CCN1C(=O)[C@@H](CC(=O)NCCCOC)C[C@@H]2C(=O)N1CCN(C(=O)C2CC2)CC1	7.73%	–
O=C(Nc1ccc(N2CCOCC2)cc1)c1cccc(S(=O)(=O)N2CCOCC2)c1	-1.33%	–
Cc1ccc(NC(=O)C2CCC(C(C)(C)C)CC2)cc1S(=O)(=O)N1CCOCC1 (stereo unspecified)	-11%	–
Cc1noc(C)c1NC(=O)Nc1ccc2c(c1)C(=O)N([C@H](C)CO)C[C@H](C)[C@@H](CN(C)C(=O)Nc1ccccc1)O2	3.31%	–
C=CCNC(=O)c1ccccc1SCc1c(C)noc1C	10.9%	–
COc1cc2ccccc2cc1C(=O)Nc1ccc(NC(=O)c2cccs2)cc1	-6.8%	–
COc1cc(/C=N\Nc2ccc([N+](=O)[O-])cn2)ccc1OCC(=O)O	-0.169%	–
O=C(Nc1ccc(C(=O)O)c(O)c1)c1ccccc1	-0.0454%	–
CCOc1cccc(=O)c2c(C)n(CC3CCCO3)c(C)c12 (stereo unspecified)	4.51%	–
CCN(CC)c1ccc(/C=N/NC(=O)CNC(=O)c2cccs2)cc1	4.59%	–
CC1(C)CN(c2ccc(-c3ccnc4ncnn34)cc2)C1=O	–	12.6 µM (active)
CCOc1ccc2nc(N(CCN(C)C)C(=O)c3ccc4ccccc4c3)sc2c1	-1.72%	–
CC(=O)Nc1ccc(Nc2c3ccccc3nc3ccccc23)cc1	–	13 µM (active)
CC(=O)c1sc(N/N=C\c2ccc(C)cc2)nc1C	–	18.4 µM (active)
O=C(Nc1cc(S(=O)(=O)Nc2ccc(Cl)cc2)ccc1O)c1ccc(F)cc1F	-5.16%	–
Cc1nc(NC(=O)c2ccc3c(c2)OCCO3)ccc1Br	14.1%	–
O=C(NCc1ccco1)c1sc2cccc(F)c2c1Cl	–	18.4 µM (active)
COc1ccc(-c2noc(CSc3ccc(C)cc3)n2)cc1	9.24%	–
COc1ccc(Nc2nc(-c3ccccc3)cs2)cc1	–	0.58 µM (active)
Cc1noc(C)c1NC(=O)Nc1ccc2c(c1)C(=O)N([C@H](C)CO)C[C@H](C)[C@@H](CN(C)S(=O)(=O)c1cn(C)cn1)O2	2.22%	–
CN(CCc1ccccc1)C(=O)c1cccc(NC(=O)Cc2ccc([N+](=O)[O-])cc2)c1	-4.52%	–
Cc1ccc(C(=O)OCC(=O)N2CCCCCC2)cc1S(=O)(=O)N1CCOCC1	2.44%	–
O=C(COC(=O)c1cc(S(=O)(=O)N2CCOCC2)ccc1F)NC1CC1	1.88%	–

SMILES	activity change, positive = activation	Potency
CSc1ccccc1NC(=O)c1cnc2sc(C)cn2c1=O	–	3.26 µM (active)
CC(=O)Nc1ccc(/C=C/C(=O)c2ccccc2)cc1	–	16.4 µM (active)
CCOC(=O)C1CCCN(C(=O)CSc2nnc3nc(C)cc(C)n23)C1 (stereo unspecified)	0.58%	–
CCN(c1ccccc1)S(=O)(=O)c1cccc(C(=O)NCc2ccccc2CN2CCOCC2)c1	-11.3%	–
O=c1c2ccccc2ncn1/N=C/c1ccccc1	–	3.66 µM (active)
Cc1cc(Cl)c(S(=O)(=O)N(C)C)cc1OCC(N)=O	2.13%	–
O=C(CSc1ncnc2sccc12)NC1CCS(=O)(=O)C1 (stereo unspecified)	1.63%	–
N=c1oc2ccccc2cc1C(=O)NCc1ccccc1	17.7%	–
COc1ccc2[nH]c3c(c2c1)CCN1C(=O)C(CC(=O)NCc2cccc(C(F)(F)F)c2)C[C@H](C(=O)N2CCOCC2)[C@@]31C (stereo partly specified)	2.26%	–
Cc1nn2c(=O)cc(COC(=O)c3ccc(NC(=O)C(C)(C)C)cc3)nc2s1	-1.82%	–
Cc1cc(NC(=O)CSc2ncc(C(F)(F)F)cc2Cl)no1	-0.775%	–
Cc1ccc(NC(=O)NC(=O)c2ccccc2)cc1F	28.6%	–
CN=C(Nc1cccc(S(=O)(=O)N2CCOCC2)c1)c1ccccc1	0.167%	–
CCC1C/C(=C/c2cccs2)C(=O)/C(=C/c2cccs2)C1 (stereo unspecified)	-4.86%	–
COc1cccc(/C=C/c2ccc3ccccc3n2)c1OC(C)=O	–	0.206 µM (active)
COc1ccc(NC(=O)CS(=O)(=O)c2ccccc2)cc1	9.22%	–
O=C(NCc1ccco1)c1nn2cccnc2c1Cl	8.92%	–
CCCCCCOC(=O)NCC(O)c1ccccc1 (stereo unspecified)	–	18.4 µM (active)
O=C(Nc1ccc2c(c1)OCCO2)c1cnccn1	–	5.8 µM (active)
C=CC[C@@H](CC(=O)N[C@H](CO)Cc1ccccc1)C(=O)N[C@H](C)COC(=O)[C@@H](CC=C)Cc1ccc(F)cc1	-3.07%	–
Cc1ccc(S(=O)(=O)N2CCN(C(=O)Cn3c(=O)cnc4ccccc43)CC2)c(C)c1	-6.79%	–
CCCCOc1ccc(C(=O)NCC(=O)OCC(=O)c2c(N)n(C)c(=O)n(C)c2=O)cc1	0.582%	–
Nc1c(-c2ccc(F)cc2)cnc2ncnn12	4.95%	–
